According to the supplement of paper PMC9925115:

Test system: FLX1 + dox-induced PRKAR1A G325D
Test: difference in log2 fold change of viability vs plate median (dox-induced PRKAR1A G325D minus uninduced); higher = compound less effective when PKA is inhibited
Settings: concentration: not stated (2 or 5 uM); 5 days
Protocol: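 For each plate a log2 fold change vs the plate median was derived, and the values without dox were subtracted from those with dox, averaged over three biological replicates.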

Compound | difference in log2 fold change of viability
O=C1NCCc2[nH]c(-c3ccncc3)cc21 | 0.179
CCCS(=O)(=O)Nc1ccc(F)c(C(=O)c2c[nH]c3ncc(-c4ccc(Cl)cc4)cc23)c1F [Vemurafenib (PLX4032, RG7204)] | 0.336
N#CCNC(=O)c1ccc(-c2ccnc(Nc3ccc(N4CCOCC4)cc3)n2)cc1 [Momelotinib (CYT387)] | 0.708
O=C1NC(=O)C(c2cnc3ccccn23)=C1c1cn2c3c(cc(F)cc13)CN(C(=O)N1CCCCC1)CC2 | 0.116
COc1cc2ncnc(Nc3ccc(F)c(Cl)c3)c2cc1OCCCN1CCOCC1 [Gefitinib (ZD1839)] | -0.198
Cc1ccccc1CN1C2=NCCN2C(=O)C2=C1CCN(Cc1ccccc1)C2 [TIC10 Analogue] | -0.0375
COc1ccccc1-c1cc(Nc2cccc(CS(N)(=O)=O)c2)ncn1 | 0.055
CNc1nc(Nc2cnn([C@H]3CCN(C4COC4)C[C@@H]3F)c2Cl)ncc1C(F)(F)F | -0.177
CO[C@H]1C[C@@H]2CC[C@@H](C)[C@@](O)(O2)C(=O)C(=O)N2CCCC[C@H]2C(=O)O[C@H]([C@H](C)C[C@@H]2CC[C@@H](OC(=O)C(C)(CO)CO)[C@H](OC)C2)CC(=O)[C@H](C)/C=C(\C)[C@@H](O)[C@@H](OC)C(=O)[C@H](C)C[C@H](C)/C=C/C=C/C=C/1C | 0.457
CN1CCN(c2ccc(Nc3cc(-c4cccc(-n5ccc6cc(C7CC7)cc(F)c6c5=O)c4CO)cn(C)c3=O)nc2)CC1 | -0.059
COCC(=O)NC/C=C/c1ccc2ncnc(Nc3ccc(Oc4ccc(C)nc4)c(C)c3)c2c1 | 0.0049
CC(C)c1cnn2c(NCc3ccccc3)cc(NCCCCCCN)nc12 | -0.0617
COc1cc2c(Nc3ccc(NC(=O)c4ccccc4)cc3)ncnc2cc1OCCCN1CCOCC1 | 0.301
O=C1NC(=O)[C@@H](c2cn3c4c(cccc24)CCC3)[C@@H]1c1c[nH]c2ccccc12 [Tivantinib (ARQ 197)] | 0.768
CCN(CC)CCNC(=O)c1c(C)[nH]c(/C=C2\C(=O)Nc3ccc(F)cc32)c1C [Sunitinib Malate] | -0.043
O=C(Nc1ccc(OC(F)(F)F)cc1)c1sccc1NCc1ccnc2ccccc12 | 0.386
Nc1nc(N)c(N=O)c(OCC2CCCCC2)n1 | -0.216

Compound | difference in log2 fold change of viability
Cc1nc(Nc2ncc(C(=O)Nc3c(C)cccc3Cl)s2)cc(N2CCN(CCO)CC2)n1 [Dasatinib] | 0.18
CCOc1cc(C(=O)N2CCC(N3CCN(C)CC3)CC2)ccc1Nc1ncc2c(n1)N(C1CCCC1)c1ccccc1C(=O)N2C | 0.00328
Cn1cc(/C=C2\C(=O)Nc3cccnc32)c2ccccc21 | 0.00477
O=C(O)[C@]1(Cc2cccc(Nc3nccs3)n2)CC[C@@H](Oc2cccc(Cl)c2F)CC1 | -0.795
CCN1CCN(Cc2ccc(Nc3ncc(F)c(-c4cc(F)c5nc(C)n(C(C)C)c5c4)n3)nc2)CC1 | -0.0976
C[C@@]1(C(=O)Nc2ccc(F)nc2)CCCN1c1nc(Nc2cc(C3CC3)n[nH]2)c2cccn2n1 | -1.23
O=C(NC(NC(=S)Nc1ccc(F)c([N+](=O)[O-])c1)C(Cl)(Cl)Cl)C(c1ccccc1)c1ccccc1 (stereo not drawn) | 0.101
Cc1cc2c(F)c(Oc3ncnn4cc(OC[C@@H](C)O)c(C)c34)ccc2[nH]1 | 0.515
Nc1nc(N)c2nc(-c3cccc(O)c3)c(-c3cccc(O)c3)nc2n1 | 0.117
Cc1cc(Nc2cc(N3CCN(C)CC3)nc(/C=C/c3ccccc3)n2)n[nH]1 | -0.0361
OCCn1cc(-c2ccc3c(c2)CC/C3=N\O)c(-c2ccncc2)n1 | 0.00993
O=C(Nc1ccc(-c2ccnc(Nc3ccc(N4CCOCC4)cc3)n2)cc1)C1CCCN1 (stereo not drawn) | 0.201
O=C1Nc2ccc(I)cc2/C1=C/c1cc(Br)c(O)c(Br)c1 | 1.35
Cc1nc(Nc2cnn(C3CCNCC3)c2)nc2c1N(C)C(=O)c1cc3ccccc3cc1N2C | -0.568
C=CC(=O)Nc1ccc2ncnc(Nc3cccc(Br)c3)c2c1 | -0.936
Cc1[nH]c(/C=C2\C(=O)Nc3ccc(S(=O)(=O)Cc4c(Cl)cccc4Cl)cc32)c(C)c1C(=O)N1CCC[C@@H]1CN1CCCC1 | -0.266
